# Source: PubChem BioAssay
# Only some compounds are listed: those with a hit (about 6.9% of all), similar ones and a draw of the others.
# KB-V1 cytotox: kills drug-selected multidrug resistant KB-V1 cells. Potency, µM (titrated, usually from 46.1 µM), actives largely listed as cytotoxic. hit rate 3.4% among 400,000. KB-V1 MDR cells viability, CellTiter-Glo, 72 h; further: potency means the concentration at half of the fitted maximal effect; on the % scale 0 is the no-effect control and ±100 the full control effect; nearly all actives have a fitted effect of over 60% in size
#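 KB-V1 cells (P-gp-expressing MDR subline of KB-3-1) in phenol-red-free DMEM with 10% FBS were exposed to library compounds over a concentration series for 72 h at 37 degrees C. Viability read by CellTiter-Glo luminescence; concentration-effect curves fitted after normalization.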
# MCF10A rereplic: DNA re-replication induction in MCF 10a cells; MCF 10A DNA re-replication, Hoechst nuclear intensity, 48 h; Potency, µM (series often up to 46.1 µM), for the others: at the highest dose activity, positive = re-replication, usual class: activators; hit rate 2.9% among 350,000; further: potency means the concentration at half of the fitted maximal effect; % of control where 0% means no effect; nearly all actives have a fitted effect of over 50% in size
# KB-3-1 cytotox: KB-3-1 parental cell cytotoxicity | hit rate 1.4% among 400,000 | Potency, µM (top dose mostly 46.1 µM), most hits filed as cytotoxic | KB-3-1 viability, CellTiter-Glo ATP luminescence, 72 h | AID 1347075; further: potency means the concentration at half of the fitted maximal effect; on the % scale 0 is the no-effect control and ±100 the full control effect; nearly all actives have a fitted effect of over 60% in size
#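 KB-3-1 parental drug-naive adenocarcinoma cells in DMEM/10% FBS, incubated 72 h at 37 C with pin-transferred compounds across a concentration series. Viability by CellTiter-Glo luminescence; concentration-response curves fitted after normalization.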
# ASM inhibitor: human S-ASM enzyme inhibition; hit rate 0.006% among 340,000; Potency, µM (doses to about 57.5 µM), for the others: at the highest dose activity change, negative = inhibition, actives largely listed as inhibitors; AID 504937; placental ASM, HMU-PC fluorogenic substrate, 60 min; further: potency means the concentration at half of the fitted maximal effect
# Target sequence (P17405 47-631 limits assumed): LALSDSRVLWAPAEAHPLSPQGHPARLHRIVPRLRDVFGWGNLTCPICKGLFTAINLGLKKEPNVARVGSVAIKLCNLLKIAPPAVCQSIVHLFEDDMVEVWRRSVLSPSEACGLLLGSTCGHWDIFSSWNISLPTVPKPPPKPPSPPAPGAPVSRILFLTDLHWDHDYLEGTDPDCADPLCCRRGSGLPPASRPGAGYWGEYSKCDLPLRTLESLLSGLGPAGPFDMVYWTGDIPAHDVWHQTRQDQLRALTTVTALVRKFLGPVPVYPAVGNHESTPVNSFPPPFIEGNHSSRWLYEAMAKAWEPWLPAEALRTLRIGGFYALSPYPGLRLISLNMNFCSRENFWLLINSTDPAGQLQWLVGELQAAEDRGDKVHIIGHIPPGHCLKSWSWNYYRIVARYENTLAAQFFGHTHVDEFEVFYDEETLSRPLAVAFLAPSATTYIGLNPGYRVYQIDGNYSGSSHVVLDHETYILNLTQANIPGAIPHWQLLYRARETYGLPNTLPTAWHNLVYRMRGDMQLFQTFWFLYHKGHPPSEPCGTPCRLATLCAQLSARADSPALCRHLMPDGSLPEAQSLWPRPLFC
#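 Human placenta-derived ASM enzyme was preincubated with compound for 10 minutes at room temperature, then given fluorogenic substrate HMU-PC0 (9 uM final) for 60 minutes at 37 °C; a pH 10 stop preceded fluorescence reading at Ex 386/Em 447 nm.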
# SW480 rereplic: induces DNA re-replication in SW480 colon adenocarcinoma cells; SW480 DNA re-replication, Hoechst DNA content imaging, 48 h; Potency, µM (series often up to 46.1 µM), for inactives: at the top dose re-replication activation, actives largely listed as activators; hit rate 1.8% among 340,000; AID 624297; further: potency means the concentration at half of the fitted maximal effect; % of control where 0% means no effect; nearly all actives have a fitted effect of over 55% in size
#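 DNA re-replication was detected as more nuclei of elevated Hoechst intensity after 48 hr exposure to compound (23 nL pinned per well of 250 cells).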
# Giardia killer: kills Giardia lamblia. activity change, % at 7.66 µM, hits read low. AID 540267. Giardia lamblia trophozoite viability. hit rate 0.15% among 340,000; in the data active means activity change below about -80%; inconclusive means between about -30% and that limit;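 further: parasites exposed to compound for two days anaerobically before the ATP read; on the % scale 0 is the no-effect control and ±100 the full control effect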
#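 Each well holds 100 Giardia trophozoites and compound. After two days (48 hrs) at 37 deg C in anaerobic conditions, ATP is quantified by luminescence.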
# Starred values were filed as active, the others as inactive; i = inactive; u = inconclusive; x = no result shown. Unless noted, the call rests on the fitted dose curve; in most records, active means well fitted curve in the direction sought with a large enough effect; inconclusive means small, poorly fitted or top-dose-only effect, or another doubt; inactive means no such curve, though single readings can be large; an effect the other way counts as inactive or inconclusive.
SMILES,KB-V1 cytotox,MCF10A rereplic,KB-3-1 cytotox,ASM inhibitor,SW480 rereplic,Giardia killer
CN(C)S(=O)(=O)c1cccc(NC(=O)COc2ccc(S(=O)(=O)N3CCOCC3)cc2Cl)c1,i,-1%,i,4%,-7%,11
Cc1ccccc1-c1nc(CN2CCC(C(=O)NCCCN3CCCC(C)C3)CC2)c(C)o1 (configuration not stated),i,7%,i,u,21µM*,43
COc1ccc([C@@H]2C[C@H]3CN(c4ccccc4)C(=O)[C@]34CCCN24)c(OC)c1OC,i,-3%,i,9%,-14%,-7
COc1cc(CN(C(=O)c2ccccc2F)C2CCS(=O)(=O)C2)cc(OC)c1OC (configuration not stated),i,x,i,x,x,x
O=C(Nc1nccs1)C1CC=CC2CCN(Cc3ccc(Cl)c(Cl)c3)C(=O)C21 (configuration not stated),x,x,x,x,x,-6
Cc1ccc(C(=O)N2c3ccccc3OCC2C)cc1 (configuration not stated),i,-10%,i,4%,-9%,-23
COc1ccc2[nH]c3c(=O)n(/N=C/[C@H]4C(C)C=C(C)CC4C)c(=O)[nH]c3c2c1 (some centres not stated),i,12µM*,u,250%,18µM*,21
Cc1ccccc1OCCCCn1c(-c2ccc(Cl)cc2)nc2ccccc2c1=O,i,x,i,x,x,x
COc1ccc(S(=O)(=O)N2CCCCC2c2cc(C(=O)Nc3ccc(OC)cc3C)no2)cc1 (configuration not stated),i,x,18µM*,x,x,x
O=C(Nc1cccc([N+](=O)[O-])c1)c1cc2ccccc2cc1O,u,u,13µM*,-14%,u,3
COc1ccc(C(=O)/C=C/C(=O)N(CC(=O)NC2CCCCC2)Cc2ccccc2)c(O)c1,i,u,u,-1%,6.5µM*,4
CCc1c(C(=O)Nc2cc(C)ccc2OC)[nH]c(C)c1C(C)=O,i,u,i,2%,-20%,-10
COc1ccc(/C=C/C(=O)OCC(=O)N2CCCC2)c(OC)c1,12µM*,2%,i,2%,-3%,-5
CC(Sc1nnc(-c2ccccc2)n1C)C(=O)NCc1ccco1 (configuration not stated),i,x,i,x,x,x
CC(C)CCNC(=O)Nc1ccc2c(c1)N(C)C(=O)CS2,21µM*,1%,i,5%,1%,-7
CN(C)S(=O)(=O)N1CCN(CC(=O)Nc2ccc(Br)cc2)CC1,i,8%,i,4%,u,5
COc1ccc(C)cc1NC(=O)c1ccc(CN2CCc3ccccc3C2)cc1,i,u,i,4%,4%,16
O=C(CN1C(=O)CCSc2ccccc21)Nc1ccc2c(c1)OCCO2,13µM*,-6%,i,5%,-3%,-10
Cc1nc2ccc(NC(=O)Cc3ccc4c(c3)OCCO4)cc2s1,15µM*,9%,i,4%,-53%,-26
CCN1C[C@@H]2[C@@H]3C(=O)N(Cc4ccccc4)C(=O)[C@@H]3[C@](Cc3ccccc3)(C1=O)N2C(=O)c1ccc(Cl)cc1,u,-1%,i,3%,-5%,-9
COc1ccccc1NC(=O)Cn1c(=O)n(CCC(=O)NCC2CCCO2)c(=O)c2cc(OC)c(OC)cc21 (configuration not stated),i,x,i,x,x,x
CCCCOc1ccc(C(=O)NCC(=O)NCc2ccccn2)cc1,u,57%,0.52µM*,0%,u,15
Cc1noc(C)c1CSc1nc2sc(C)c(C)c2c(=O)n1-c1ccccc1,i,23%,i,-4%,1%,-8
COc1ccc(C2CC(c3ccccc3OC(C)=O)=NN2C(C)=O)cc1 (configuration not stated),u,9%,u,22%,16µM*,-25
CC(C)N(C(=O)c1sc2cc([N+](=O)[O-])ccc2c1Cl)C(C)C,21µM*,1%,i,-4%,1%,-14
SMILES,KB-V1 cytotox,MCF10A rereplic,KB-3-1 cytotox,ASM inhibitor,SW480 rereplic,Giardia killer
CCn1c2ccccc2c2nc3cc(OC)c(OC)cc3nc21,2.1µM*,2.9µM*,u,i,18µM*,7
CCN(CC)S(=O)(=O)c1cccc(NC(=O)C(=O)c2c(-c3ccccc3)cc3ccccn23)c1,3.3µM*,7%,i,-7%,2%,-26
COc1ccc(-n2nnnc2SCC(=O)c2ccc3c(c2)OCCO3)c(OC)c1,9.2µM*,-1%,i,3%,2%,-6
OC(COC(c1ccc(F)cc1)c1ccc(F)cc1)CN1CCc2ccccc2C1 (configuration not stated),16µM*,u,i,0%,u,4
COc1ccc(N(C(=O)c2cccnc2)S(=O)(=O)c2ccc3c4c(cccc24)C(=O)N3C)cc1,16µM*,u,i,102%,-6%,-2
Cc1ccc(-c2cn(-c3cccc(Cl)c3)c(S(=O)(=O)CC(=O)Nc3cccc(C)c3)n2)cc1,u,x,i,x,x,x
CCCCn1c(=NC(C)=O)c(C#N)cc2c(=O)n3cccc(C)c3nc21,i,12µM*,u,i,21µM*,-3
Cn1ncc2c(Nc3ccc(Cl)c(Cl)c3)ncnc21,i,21%,i,-7%,-2%,9
Cc1ccc2oc(C(=O)NCC(c3ccco3)N(C)C)c(C)c2c1 (configuration not stated),i,-10%,i,1%,-5%,1
CCOc1ccc(CN(C)C(=O)CCNC(=O)c2ccco2)cc1,i,0%,i,3%,-23%,-24
COc1cc(OC)c(C(=O)OCC(=O)NC23CC4CC(CC(C4)C2)C3)cc1OC,8.2µM*,17%,i,0%,-5%,-19
CCCC[C@H]1COCCS(=O)(=O)N1Cc1ccc(C)cc1,16µM*,-1%,16µM*,0%,-5%,7
Cc1ccccc1-c1nc2c(=O)n(C)c(=O)nc-2n(C)n1,u,x,2.1µM*,x,x,-86*
CCc1ccc(C2NC(=O)c3[nH]nc(-c4cccc(OC)c4)c32)cc1 (configuration not stated),i,x,i,x,x,x
O=C(CSc1nnc(Cn2nnc3ccccc32)o1)Nc1cccc(Cl)c1,i,8%,i,-10%,-3%,-2
CCc1cc(=O)oc2cc(C)c(CN3CCCC3)c(O)c12,u,u,i,-2%,-4%,-21
COc1ccc(CN(C)C(=O)C(Cc2ccccc2)NC(=O)c2ccccc2)cc1F (configuration not stated),u,u,u,-1%,u,-23
